# Rows were chosen to be rich in hits. Some 28% of all compounds tested hit in one or more screens of this group.
# Mac1 fbg enh = enhancers of CD11b/CD18 adhesion to fibrinogen, primary screen, K562 cells, luminescence. Integrin beta-2 (Homo sapiens) + Integrin alpha-M (Homo sapiens), P05107+P11215. ATPlite luminescence. activation, % at 10 µM. 93,000 tested, 0.07% active. AID 1499, 2009;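 active means 10 µM primary screen giving 50% or more activity, confirmed by 40% or more on retest at that dose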
# CYP2C19 activ = human CYP2C19 activators, primary screen, biochemical, luminescence | Cytochrome P450 2C19 (Homo sapiens), P33261 | recombinant CYP2C19, luciferin-H EGE luminescence; hits give high values; 0 = fully inhibited enzyme, 1 = untreated enzyme | activation factor at 5 µM | 96,000 tested, under 10 active | AID 1025, 2008;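 active means activation factor of at least 2 at 5 µM in the primary screen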
# CD11b adhes inh = inhibitors of CD11b/CD18 adhesion to fibrinogen, primary screen, K562 cells, luminescence; ATPlite luminescence; Mn2+ added to activate the integrin; 93,000 tested, 0.54% active; inhibition, % at 10 µM; Integrin beta-2 (Homo sapiens) + Integrin alpha-M (Homo sapiens), P05107+P11215;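 active means primary inhibition of 50% or more at 10 µM, then 40% or more on retest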
# CYP2C9 inhib = blockers of cytochrome P450 2C9 activity – biochemical, luminescence, ADME assay, primary screen; P11712; 96,000 tested, 20% active; CYP2C9 Supersomes, luciferin-H conversion; inhibition, % at 5 µM;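 active means blocking of liver enzyme CYP2C9 beyond about 50% at 5 µM, limit read from the data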
# Target sequence (P11712 whole entry, looked up): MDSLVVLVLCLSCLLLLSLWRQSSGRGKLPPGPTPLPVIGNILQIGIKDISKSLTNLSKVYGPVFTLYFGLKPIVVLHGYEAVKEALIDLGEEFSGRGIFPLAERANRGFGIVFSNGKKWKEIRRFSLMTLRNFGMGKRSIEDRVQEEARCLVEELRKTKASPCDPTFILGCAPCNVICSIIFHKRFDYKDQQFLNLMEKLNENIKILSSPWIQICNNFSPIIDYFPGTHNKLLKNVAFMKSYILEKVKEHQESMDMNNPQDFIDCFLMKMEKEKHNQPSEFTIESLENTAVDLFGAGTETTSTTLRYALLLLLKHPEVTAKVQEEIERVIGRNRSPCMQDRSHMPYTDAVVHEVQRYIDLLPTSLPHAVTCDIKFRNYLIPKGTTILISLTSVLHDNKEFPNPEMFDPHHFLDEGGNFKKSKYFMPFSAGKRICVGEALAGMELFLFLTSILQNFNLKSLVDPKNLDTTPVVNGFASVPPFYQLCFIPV
# CYP2C9 act = human CYP2C9 activators, primary screen, biochemical, luminescence. 96,000 tested, 1.4% active. activation factor at 5 µM. recombinant CYP2C9, luciferin-H conversion; hits give high values; factor 1 = untreated enzyme, 0 = blocked;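 active means activation factor of 2 or more for CYP2C9 at a 5 µM dose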
# CYP2C19 inh = blockers of cytochrome P450 2C19 activity – biochemical, luminescence, ADME assay, primary screen; P33261; CYP2C19 Supersomes, luciferin-H EGE luminescence, 30 min; inhibition, % at 5 µM; 96,000 tested, 21% active;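 active means CYP2C19 inhibition above a set limit at 5 µM in the primary screen, cut at about 50% in these data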
# Hits are given with their value; n = inactive; x = no result shown.
SMILES,Mac1 fbg enh,CYP2C19 activ,CD11b adhes inh,CYP2C9 inhib,CYP2C9 act,CYP2C19 inh
CCOC(=O)N1CCC(NC(=O)c2ccc(CS(=O)(=O)c3c(Cl)cccc3Cl)o2)CC1,n,n,n,66.2,n,n
CCOC(=O)c1sc(NC(=O)COC(=O)CNC(=O)C2CCCCC2)c(C(=O)OCC)c1C,n,x,n,x,x,x
COc1ccccc1/C=C/CN1CC(C)OC(C)C1 (centres undefined),n,n,n,n,n,n
CC1CCCC(NC(=O)c2n[nH]c(=O)c3ccccc23)C1C (centres undefined),n,n,n,n,n,n
O=C(CSc1ccc2c(c1)OCCO2)Nc1ncc(Cl)cc1Cl,n,n,n,82,n,76
CCOc1ccccc1NC=C1C(=O)OC2(CCCCC2)OC1=O,n,n,n,n,2.6,n
O=c1[nH]c2ccc(Cl)cc2c(-c2ccccc2)c1SC(=S)N1CCCCC1,n,n,n,52.4,n,n
Cc1nnc(NC(=O)CSc2nc3c(c(=O)n2CCc2ccccc2)SC(C)C3)s1 (centres undefined),n,n,n,n,n,n
O=C(Nc1ccccc1Cl)c1cccc(COc2cc(Cl)ccc2Cl)c1,n,n,n,n,n,n
Cc1ccc(C)c(NS(=O)(=O)c2cc(C(=O)Nc3ccccc3-c3ccccc3)ccc2C)c1,x,n,x,80,n,54
CC/C(O)=C(\C#N)c1nnc2n1CCCCC2,x,n,x,n,n,n
COc1cccc(/C=N/NC(=O)c2nc(-c3ccccc3)cc(-c3ccccc3)n2)c1O,n,x,n,x,x,x
COc1cccc(NC(=O)N(CCCN2CCOCC2)C(C)c2cc3cccc(OC)c3o2)c1 (centres undefined),n,n,n,66.9,n,66.5
COC(=O)c1cncc(O)c1,n,n,n,n,n,n
CCOc1ccc(-c2noc(-c3ccncc3)n2)cc1OCC,n,n,n,80,n,70
CCC(CCC(=O)Nc1ccc(S(N)(=O)=O)cc1)C(=O)O (centres undefined),n,n,n,n,n,n
CCC1SC2=NC(C)=C(C(=O)OC)C(c3ccc(C)cc3)N2C1=O (centres undefined),n,n,n,80,n,99
Cc1ccc(Cl)cc1N1CCN(C(c2cccnc2)c2nnnn2C2CCCCC2)CC1 (centres undefined),n,n,n,93.1,n,98.4
CC(=O)c1cccc(NS(=O)(=O)c2ccc(N/C=C/C(=O)c3ccc(F)cc3)cc2)c1,n,x,n,x,x,x
CC(C)(C)OC(=O)N1CCC(C(=O)N2CCC[C@H]2C(=O)O)CC1,n,n,n,n,n,n
COCC(=O)NCCc1nc2ccccc2[nH]1,n,n,n,n,n,n
CCOC(=O)N1CCN(C(=O)c2ccc3c(=O)n(Cc4ccc(Cl)cc4)c(=S)[nH]c3c2)CC1,n,n,n,52,n,n
Oc1ccc(-c2nc3ccccn3c2NCc2ccco2)cc1,n,n,n,77,n,n
CC(C)OC(=O)CCCN1C(=O)c2ccc(N)cc2C1=O,n,n,n,n,n,74.3
CCOC(=O)Cn1c(=O)oc2cc(S(=O)(=O)N3CCn4c3nc3ccccc34)ccc21,n,n,n,n,n,n
SMILES,Mac1 fbg enh,CYP2C19 activ,CD11b adhes inh,CYP2C9 inhib,CYP2C9 act,CYP2C19 inh
Cc1sc2ncnc(NCCCn3ccnc3)c2c1C,n,n,n,90,n,92
CCN(CC)CCNC(=O)Cc1c(C(=O)O)n(C)c2ccccc12,n,n,n,n,n,n
CCOC(=O)/C(N=Nc1ccc(Cl)cc1)=C(/O)c1ccc([N+](=O)[O-])cc1,n,n,n,n,n,n
COc1ccc(Nc2oc(COc3ccc(Cl)cc3)nc2C#N)cc1,n,n,n,n,n,n
CCOC(=O)c1c(N)sc(C(=O)N(C)C)c1C,n,n,n,n,n,n
CCC(=O)Nc1ccc(NC(=O)c2ccco2)c(OC)c1,n,n,n,n,n,n
CCCN(Cc1cc2ccc(C)cc2[nH]c1=O)C(=O)c1ccccn1,n,n,n,n,n,n
CC(=O)c1cc2c(cc1NC(=O)CSc1nc3ccccc3o1)OCO2,n,n,n,n,n,n
COc1ccccc1N1CCN(c2nc3ccccn3c(=O)c2C=O)CC1,n,n,n,n,n,71
